This note sets out measurements from ChEMBL document CHEMBL4513216, “Probing the Open Global Health Chemical Diversity Library for Multistage-Active Starting Points for Next-Generation Antimalarials” (ACS Infect Dis, 2020).

About 2,700 (4%) of roughly 68,000 compounds showed an effect of 50% or more. The list comes from a sample in which strong results are over-represented; it also holds similar structures and randomly drawn compounds.

This assay has as its system Plasmodium berghei. The experiment in a line: Screen against P. berghei liver stage (PbLuc), transformed with Luciferase, at 2uM. In kind it is functional, HepG2. The conditions noted are these: tested at 2 uM.
For the molecule `O=C(Cc1ccc2c(c1)OCCO2)N1CCCC(n2cccn2)C1` (configuration not stated), the INHIBITION came to 56.12%.
With `Cc1cc(C(=O)N2CCc3c(CN(C)C)nn(C)c3C2)[nH]n1` the figure was 28.2%; with `O=C(O)CC(CC(=O)NCCc1cccs1)c1cccs1` (configuration not stated), 17.25%.
Take `CN(C)CCOCC1CN(Cc2cccc(F)c2)Cc2nccn2C1` (configuration not stated): the INHIBITION is on record as -0.23%.
As for `CCN(Cc1nonc1C)C(=O)c1cc(C(F)(F)F)nn1C`, the INHIBITION is recorded as -12.5%.
With `Cc1ncsc1C(=O)NC1CCN(CCC(N)=O)CC1` the figure was -7.02%; with `Cc1nn(C)c(C)c1C1CCCN1C(=O)c1ccc(C(N)=O)cn1` (configuration not stated), -27.71%; with `COCCC1(CNC(=O)NCC2CCCS2)CCCC1` (configuration not stated), 55.39%.
On to `Cc1c(C2CC2)n[nH]c1NC(=O)C1CCCN(C(=O)NCC(C)C)C1` (configuration not stated), for which the INHIBITION is -7.81%.
In the case of `CCc1ccc(S(=O)(=O)N2CC[C@@](O)(CCOC)[C@H](C)C2)cc1`, the INHIBITION is recorded as 26.74%.
With `COCc1cn(C2CCN(C(=O)Cc3ccsc3)CC2)nn1`, the INHIBITION turned out to be 53.98%.
`Cc1cc(C)c(CNC(=O)c2ccc3c(c2)CCC3)c(=O)[nH]1`: the INHIBITION came to 58.52%.
With `CC(C)c1nn(C)c(Cl)c1CNCc1ccc2c(c1)OCO2` the figure was 35.65%; with `O=C(c1ccncc1)N1CCC(Oc2cccc(C(F)(F)F)c2)CC1`, 26.74%.
With `CC1(C)CNC(=O)CN(C(=O)Cc2ccccc2)C1` the figure was 30.56%; with `Cc1ccc(CN2CC[C@@H](O)[C@@H]2Cc2ccccc2)o1`, 14.65%; with `CN1CCN(C(=O)C2CCN(c3cccnn3)CC2)CC1`, 54.49%.
As to `COc1coc(CN2CCCC(CCc3ccc(F)cc3)C2)cc1=O` (configuration not stated), the INHIBITION was 30.44%.
Consider `CC(CNC(=O)c1ccc(Cl)cc1F)N1CCCC1` (configuration not stated), for which the INHIBITION turned out to be 9.57%.
Regarding `CC(C)(C)c1noc(CCCC(=O)NCC2CCS(=O)(=O)C2)n1` (configuration not stated), the INHIBITION was found to be -12.82%.
On to `Cc1cccc(C(=O)Nc2cccc3c2CCCC3)n1`, for which the INHIBITION came out at -25.13%.
With `COCCCN1CC2(CCC1=O)CCN(Cc1cc(C(C)C)no1)CC2` the figure was 50.86%.
In the case of `Cc1cc(C)nc(N2CCCC(C)(c3[nH]ncc3C(=O)N(C)C)C2)n1` (configuration not stated) it was -81.44%; in that of `O=C(c1cccc(CNS(=O)(=O)c2ccc(F)cc2)c1)N1CCCC1`, 51.94%; in that of `Cn1ncnc1-c1ccnc(N2CCC(C(O)c3cccs3)CC2)n1` (configuration not stated), 39.98%.
As for `Cc1cc(CN2CCN(C(=O)CCc3ccco3)CC2)on1`, the INHIBITION is on record as 19.91%.
Turning to `Oc1cc(-c2nccs2)nc(C2CCN(Cc3cccs3)CC2)n1`, the INHIBITION was -14.73%.
Turning to `COCCS(=O)(=O)c1ncc(CN(C)C)n1Cc1ccccc1`, the INHIBITION is given as 29.41%.
With `COCc1nc(-c2ccnc(N3CCNCC3)n2)no1` the figure was -8.07%.
On to `CCCS(=O)(=O)N1CCC2(CCC(=O)N(Cc3ccccc3)C2)CC1`, for which the INHIBITION is on record as 57.91%.
On to `CCc1nc(C)c(C(=O)N(C)Cc2cnc3ccccn23)o1`, for which the INHIBITION amounted to 52.81%.
As to `CC(C)C(=O)N(C)Cc1nnc2n1CCCCC2`, the INHIBITION is on record as 21.82%.
With `CCN1C(=O)C(C#N)=C(C)/C(=C/C2=Cc3ccccc3OC2)C1=O` the figure was 45.67%; with `Fc1ccccc1Sc1ccccc1CNC1=NCCN1`, -39.75%; with `COc1ncccc1-c1nc(-c2ccccn2)nn1C1CCS(=O)(=O)C1` (configuration not stated), 19.12%.
Consider `Cc1ccc(C)c2c1NC(=O)C2CC(=O)O` (configuration not stated), for which the INHIBITION is given as 42.8%.
With `O=C(Cc1ccon1)N1CCc2cc(Br)sc2C1` the figure was -10.14%; with `COc1cccc(CC(=O)N2CC[C@@H]3[C@H](CC2)N(C)CCS3(=O)=O)c1`, 4.38%.
Consider `CCN(Cc1ccc2c(c1)OCCO2)C(=O)NCc1cc[nH]n1`, for which the INHIBITION is recorded as 21.31%.
In the case of `COc1ccccc1CCNC(=O)N1CCCC(c2nncn2C)C1` (configuration not stated) it was 18.59%.
For `O=C(c1cccnc1)N(CCO)Cc1cc(Br)ccc1F`, the INHIBITION was -12.09%.
On to `CCn1cnnc1C1CCN(C(=O)c2cccc(OC)c2OC)CC1`, for which the INHIBITION was determined as 66.2%.
With `O=C(Cc1ccc2c(c1)CCC2)N1CCCC(n2cccn2)C1` (configuration not stated) the figure was -0.71%.
As to `CS(=O)(=O)N1CCO[C@@H]2CN(C(=O)Cc3cccs3)CC[C@@H]2C1`, the INHIBITION is given as 20.87%.
`CCCOC1CCCN(C(=O)c2cnc(-c3csc(C)n3)nc2O)C1` (configuration not stated): the INHIBITION is listed as -20.84%.
Regarding `Cc1cccnc1CC(C)Nc1nc(N)nc2c1CCNC2` (configuration not stated), the INHIBITION was 22.63%.
Regarding `Cc1cc(-c2cnc(N3CCSCC3)nc2-c2ccc(C)s2)on1`, the INHIBITION is listed as -48.18%.
With `CN(CC(=O)N1CCOC(CCc2ccccc2)C1)Cc1ccccn1` (configuration not stated) the figure was 3.94%; with `Cc1ccccc1OCCCC(=O)N1CCCC(n2cncn2)C1` (configuration not stated), 39.54%; with `Cc1c(C(=O)NCCCS(C)(=O)=O)cccc1-c1ccccn1`, 3.63%.
As for `CN(Cc1ccccc1)C1(C(=O)NC(CO)CO)Cc2ccccc2C1`, the INHIBITION was 31.35%.
With `CCN(Cc1cccc(C)c1)Cn1nc(C)c2c(C)onc2c1=O` the figure was -1.02%.
